GLS inhibitor: blocks human kidney-isoform glutaminase activity | O94925 | GLS enzymatic activity, qHTS titration | Potency, µM (highest dose often 45.5 µM), most hits filed as inhibitors | 0.21% of 410,000 active | AID 624170
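Two-point fluorescence kinetic (t0, 30 min RT) for hKGA; glutamate detected via glutamate oxidase–HRP–Amplex Red. Substrate: 1 mM L-glutamine solution; buffer 45 mM KH2PO4, pH 8.2.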
JMJD2A Tudor: JMJD2A Tudor domain (human) inhibition. O75164. AlphaScreen JMJD2A-Tudor / H3K4me3 peptide binding. Potency, µM (doses to about 114 µM), most hits filed as inhibitors. 4.4% of 390,000 active. AID 504339; note: nearly all actives have a fitted effect of over 50% in size
Target sequence (O75164 whole entry, looked up, the tested form may be a part): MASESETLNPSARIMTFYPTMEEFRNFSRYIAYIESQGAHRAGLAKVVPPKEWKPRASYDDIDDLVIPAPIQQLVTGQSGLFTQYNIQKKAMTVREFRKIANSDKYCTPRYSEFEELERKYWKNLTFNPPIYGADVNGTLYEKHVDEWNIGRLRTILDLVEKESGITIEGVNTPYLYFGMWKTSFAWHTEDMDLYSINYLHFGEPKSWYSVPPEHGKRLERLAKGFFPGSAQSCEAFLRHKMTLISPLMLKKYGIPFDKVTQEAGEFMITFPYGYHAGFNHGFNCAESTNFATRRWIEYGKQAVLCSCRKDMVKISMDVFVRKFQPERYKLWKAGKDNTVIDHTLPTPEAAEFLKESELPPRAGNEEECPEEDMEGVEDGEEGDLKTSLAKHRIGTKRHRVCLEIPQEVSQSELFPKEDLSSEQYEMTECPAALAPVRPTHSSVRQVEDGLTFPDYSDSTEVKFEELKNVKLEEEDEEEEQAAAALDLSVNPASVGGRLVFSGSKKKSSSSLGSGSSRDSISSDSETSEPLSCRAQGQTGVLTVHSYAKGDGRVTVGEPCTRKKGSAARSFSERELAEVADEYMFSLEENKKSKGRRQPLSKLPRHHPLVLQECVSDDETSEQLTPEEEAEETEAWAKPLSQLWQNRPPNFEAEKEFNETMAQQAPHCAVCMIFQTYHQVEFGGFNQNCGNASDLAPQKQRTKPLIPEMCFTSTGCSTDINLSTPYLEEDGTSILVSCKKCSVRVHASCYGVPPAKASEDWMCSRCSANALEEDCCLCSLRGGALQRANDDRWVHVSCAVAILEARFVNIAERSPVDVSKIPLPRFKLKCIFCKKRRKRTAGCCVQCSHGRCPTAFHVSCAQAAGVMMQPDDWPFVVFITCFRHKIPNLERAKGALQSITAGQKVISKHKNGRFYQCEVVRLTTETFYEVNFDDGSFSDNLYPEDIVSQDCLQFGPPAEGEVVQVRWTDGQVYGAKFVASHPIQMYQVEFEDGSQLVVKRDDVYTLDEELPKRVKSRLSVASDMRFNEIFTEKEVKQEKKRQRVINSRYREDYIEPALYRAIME
BAZ2B inh: blocks human BAZ2B | Q9UIF8 | AlphaScreen BAZ2B-H3K14Ac peptide displacement | Potency, µM (doses to about 114 µM), actives largely listed as inhibitors | 4.4% of 360,000 active | AID 504333; note: nearly all actives have a fitted effect of over 60% in size
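Protein-peptide AlphaScreen: BAZ2B 50 nM, b-H3K14Ac 50 nM, 1x PBS pH 7.4 + 0.01% Tween-20. Preincubation 30 min RT; cpd 30 min RT (top 110 uM); beads 20 min RT, light-protected.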
G9a block: inhibitors of human histone lysine methyltransferase G9a; G9a H3K9 monomethylation, AlphaScreen, 2 h; Q96KQ7; 8.8% of 350,000 active; Potency, µM (top dose mostly 102 µM), most hits filed as inhibitors; note: nearly all actives have a fitted effect of over 75% in size
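G9a (20 nM) preincubated 15 min RT with compounds, then 500 nM biotinylated H3K9 peptide and 20 uM SAM added; 2 h RT reaction. Monomethyl-H3K9 product detected by AlphaScreen with anti-H3K9me1 antibody, streptavidin donor and anti-rabbit IgG acceptor beads.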
HP1b binding inh: blocks HP1-beta chromodomain binding to methylated histone tails; P83916; AlphaScreen HP1-beta / biotin-H3K9me3 peptide binding; Potency, µM (top dose mostly 114 µM), usual class: inhibitors; 0.56% of 390,000 active; AID 540317; note: nearly all actives have a fitted effect of over 70% in size
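Compound inhibition of the preformed complex between 50 nM HP1-beta and 50 nM biotinylated H3K9me3 peptide was read by AlphaScreen. Buffer was PBS pH 7.4 with 0.01% Tween-20. Incubations ran 30 min at room temperature, with 10 ug/mL donor/acceptor beads.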
Large screens that a line does not name were inactive. Most compounds without a hit are left out; they make up all but 10% or so of the library. Calls come from the whole dose curve; as a rule, active = well fitted curve in the direction sought with a large enough effect; inconclusive = small, poorly fitted or top-dose-only effect, or another doubt; inactive = no such curve, though single readings can be large; an effect the other way counts as inactive or inconclusive.

O=C1CCc2cc(S(=O)(=O)Nc3cccc(C(F)(F)F)c3)ccc2N1	none (no result: GLS inhibitor, BAZ2B inh, G9a block, HP1b binding inh)
CC(C)c1ccc2oc(=O)cc(CN3CCCCC3)c2c1	G9a block 70.8µM
Cc1cc(OCC(=O)Nc2cc(-c3nn4c(C)nnc4s3)ccc2C)ccc1Cl	GLS inhibitor inconclusive, JMJD2A Tudor 56µM
COc1ccc(N2CCN(C(=O)COC(=O)Cc3cccc(OC)c3)CC2)cc1	G9a block 39.8µM
S=c1[nH]nc(-c2ccccc2Cl)n1/N=C/C=C/c1ccco1	JMJD2A Tudor 16µM, BAZ2B inh inconclusive, G9a block 1.1µM
O=C(OCc1ccccc1)[C@@H]1COC(c2ccc(Br)cc2)=N1	none (no result: GLS inhibitor, JMJD2A Tudor, BAZ2B inh, HP1b binding inh)
Cc1ccc(C(=O)Nc2cc3cc(Cl)ccc3oc2=O)cc1	none
CC(CNc1nc2ccccc2c2nc(-c3ccccc3)nn12)c1ccccc1 (stereo not given)	none
Cc1nc(NS(=O)(=O)c2ccccc2)sc1C(=O)NNS(=O)(=O)c1ccccc1	G9a block 50µM
O=C(C1CC1)N1CCc2cc(Br)cc(S(=O)(=O)NCc3ccco3)c21	none
COc1ccc(C(O)c2nc(-c3ccc(F)c(Cl)c3)cs2)cc1 (stereo not given)	none (no result: JMJD2A Tudor, BAZ2B inh, G9a block, HP1b binding inh)
CC[n+]1ccc2cc(OC)c(OC)cc2c1Cc1ccc(OC)c(OC)c1	JMJD2A Tudor 25µM, BAZ2B inh 79µM, G9a block 22µM, HP1b binding inh 40µM
CN(C)C(CNc1ccc(C(F)(F)F)cc1[N+](=O)[O-])c1ccccc1 (stereo not given)	JMJD2A Tudor 35.5µM, BAZ2B inh 8.91µM, G9a block 31.6µM, HP1b binding inh 44.7µM
CCN(CC)CCOc1ccc(C(O)(Cc2ccc(Cl)cc2)c2ccc(C)cc2)cc1 (stereo not given)	none (no result: JMJD2A Tudor, BAZ2B inh, HP1b binding inh)
C[C@H](NC(=O)c1nc[nH]c1C(=O)NCC(=O)OC(C)(C)C)C(=O)OC(C)(C)C	BAZ2B inh inconclusive
O=C(Nc1ccc(-c2csnn2)cc1)C1CC1	GLS inhibitor inconclusive
C=C1CC[C@H](O)C/C1=C/C=C1\CCC[C@]2(C)C([C@H](C)CCCC(C)(C)O)CC[C@@H]12 (stereo not given in full)	none (no result: GLS inhibitor, JMJD2A Tudor, BAZ2B inh, HP1b binding inh)
CN(CC(=O)Nc1cccc(F)c1)C(=O)c1ccc(-c2ccc(Cl)cc2)o1	JMJD2A Tudor inconclusive, BAZ2B inh inconclusive, G9a block 35.5µM
CN(C)CCCN1C(=O)c2oc3ccc(Cl)cc3c(=O)c2C1c1cccnc1 (stereo not given)	G9a block 50.1µM
c1ccc(-c2nc(Sc3ncnc4c3cnn4-c3ccccc3)n[nH]2)cc1	G9a block 31.6µM (no result: GLS inhibitor, JMJD2A Tudor, HP1b binding inh)
COCC(=O)N1CCC(n2nccc2NC(=O)c2ccccc2OC)CC1	none
COc1cc(/C=C2\C(=O)NN(c3ccccc3)C2=O)ccc1OCC(N)=O	G9a block 50µM (no result: GLS inhibitor, JMJD2A Tudor, HP1b binding inh)
COC(=O)c1nc(N)sc1-c1ccc(Cl)cc1	G9a block 44.7µM
COc1cc(/C=N/Nc2nc3ccccc3[nH]2)cc(OC)c1O	BAZ2B inh inconclusive, G9a block 28µM, HP1b binding inh inconclusive
C#CCOCCOCCOCCNc1nc(N2CCN(C(=O)[C@H]([C@@H](C)CC)n3cc(CCCN=C(N)N)nn3)CC2)nc(N2CCN(C(=O)[C@H](CCCCN)n3cc(CCC(=O)O)nn3)CC2)n1	G9a block 50.1µM
CCN1C/C(=C\c2cccc([N+](=O)[O-])c2)C(=O)/C(=C/c2cccc([N+](=O)[O-])c2)C1	JMJD2A Tudor inconclusive, BAZ2B inh inconclusive, G9a block 25µM
O=C(NNC(=S)NC(=O)c1cccs1)c1ccc(O)cc1	G9a block 39.8µM
O=C(CSc1ccc(Cl)cc1)Nc1cccc(-c2nnc(-c3ccco3)o2)c1	none
CCN(CC)C(=O)C1=C(C)N(Cc2ccc(OC)cc2)C(=O)C(CC(=O)NC2CCCC2)C1 (stereo not given)	none (no result: JMJD2A Tudor, BAZ2B inh, G9a block, HP1b binding inh)
CCOc1ccc(C2/C(=C(\O)c3ccc4c(c3)OCCO4)C(=O)C(=O)N2CCN2CCOCC2)cc1OC (stereo not given)	G9a block 45µM
COc1ccc(CCNC(=O)CSc2nnc(-c3ccc(C)cc3)c(-c3ccc(C)cc3)n2)cc1OC	G9a block inconclusive
Cc1cc2ccccn2c1C(=O)c1cccc([N+](=O)[O-])c1	BAZ2B inh inconclusive, G9a block 39.8µM, HP1b binding inh inconclusive
CCNc1oc(COc2ccccc2F)nc1C#N	G9a block 40µM
CCOC(=O)COc1cc(C)c(Cl)cc1C(=O)c1ccn2nc(-c3ccc(OC)cc3)cc2n1	none
Clc1ccc(Cn2ncc3c(N4CCN(c5ccccc5)CC4)ncnc32)cc1	none (no result: JMJD2A Tudor, BAZ2B inh, G9a block, HP1b binding inh)
COc1ccc(-n2c(Cc3cccn3C)nnc2SCC(=O)Nc2ccc(C(C)=O)cc2)cc1	BAZ2B inh inconclusive, G9a block 50µM
Cc1cc(/C=N/O)c(C)n1-c1cccc(Cl)c1	JMJD2A Tudor inconclusive, BAZ2B inh 50.1µM, G9a block 44.7µM, HP1b binding inh inconclusive
COc1ccc(S(=O)(=O)N2CCc3ccccc32)cc1C(=O)N1CCOCC1	none
Cc1sc2ncnc(NCC(c3ccco3)N(C)C)c2c1C (stereo not given)	JMJD2A Tudor 1.6µM, HP1b binding inh inconclusive
N#Cc1cccc(NC(=O)N2CC[C@@]3(CCCN(S(=O)(=O)c4ccccc4)C3)C2)c1	none (no result: GLS inhibitor, JMJD2A Tudor, BAZ2B inh, HP1b binding inh)
O=C(CSc1nc2ccccc2n1CCc1ccccc1)N1CCOCC1	G9a block 50µM
Cc1ccc(/C(O)=C/c2nc3ccccc3oc2=O)cc1	G9a block 28µM
O=C(Nc1ccc(N2CCCCC2)cc1)c1ccc2ccccc2n1	JMJD2A Tudor 20µM, BAZ2B inh inconclusive, G9a block 28µM, HP1b binding inh inconclusive
O=C(O)C1CCCCC1C(=O)Nc1nc(-c2ccc(Cl)s2)cs1 (stereo not given)	JMJD2A Tudor inconclusive, BAZ2B inh 56µM, G9a block 45µM
O=C(CSc1nnc(C2CC2)n1-c1ccccc1)NCc1ccco1	G9a block 79µM
COc1ccc(S(=O)(=O)NCC2CCCO2)cc1NC(=O)c1ccccc1F (stereo not given)	none
COc1ccc2c(c1OC)C(=O)O[C@H]2C1c2c(cc3c(c2OC)OCO3)CCN1C (stereo not given in full)	none (no result: GLS inhibitor, JMJD2A Tudor, BAZ2B inh, HP1b binding inh)
COc1ccc(C(CC(=O)N2CCCC2)c2c(O)cc(OC)cc2OC)cc1 (stereo not given)	none
O=C(O)c1[nH]c2ccccc2c1C=NCc1ccccc1Cl	G9a block 56µM
O=C1NC(c2ccccc2)C(C(=O)c2cccs2)=C1O (stereo not given)	JMJD2A Tudor 25.1µM, G9a block inconclusive
O=C(/C=C/c1ccccc1Cl)NC1CCS(=O)(=O)C1 (stereo not given)	GLS inhibitor inconclusive, JMJD2A Tudor 5.01µM
BrC(=C\c1ccccc1)/C=N/n1cnnc1	none
CC(=O)C1=C(O)C(=O)N(Cc2ccccc2)C1c1ccc(N(C)C)cc1 (stereo not given)	JMJD2A Tudor inconclusive (no result: G9a block)

Screening data from PubChem BioAssay.
